Source: PubChem BioAssay (EPA / NIEHS)
Activity calls are given as the source filed them. The calls were made as follows: active = hit-call score of the fitted dose curve at least 0.9, where 1 is the maximum; inactive = score below 0.9.

How the values were obtained:
Details in all cases: mRNA level, 48 h; actives raise or lower the signal
[1] = read-out: Potassium channel subfamily K member 1 (KCNK1), KCNK1 (gene 3775); assay: LTEA_HepaRG_KCNK1: Life Technologies and Expression Analysis (LTEA) Assay for Potassium channel subfamily K member 1 (KCNK1) using HepaRG (AID 2283511)
Procedure, shortened: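 Differentiated HepaRG cells, 48 h exposure in serum-free induction medium with 0.5% DMSO; 8 concentrations, half-log from 100 uM, duplicate. KCNK1 mRNA by qRT-PCR, normalized to ACTB, GAPDH, POLR2A; bidirectional fit vs DMSO.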

[2] = read-out: Keratin 19 (KRT19), KRT19 (gene 3880); assay: LTEA_HepaRG_KRT19: Life Technologies and Expression Analysis (LTEA) Assay for Keratin 19 (KRT19) using HepaRG (AID 2283512)
Procedure, shortened: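 KRT19 transcript levels, measured by Fluidigm qRT-PCR against three housekeeping genes, are fitted for gain or loss of signal relative to DMSO. Human HepaRG cells receive test chemicals (top 100 uM, half-log steps, 0.5% DMSO) for 48 hours.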

[3] = read-out: Lipase C (LIPC), LIPC (gene 3990); assay: LTEA_HepaRG_LIPC: Life Technologies and Expression Analysis (LTEA) Assay for Lipase C (LIPC) using HepaRG (AID 2283514)
Procedure, shortened: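 HepaRG cells, 48 h after plating, treated in duplicate for 48 h in serum-free induction medium over 8 half-log concentrations from 100 uM, 0.5% DMSO. LIPC mRNA by TaqMan qRT-PCR normalized to ACTB/GAPDH/POLR2A; bidirectional fit versus DMSO.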

[4] = read-out: Lipoprotein lipase (LPL), LPL (gene 4023); assay: LTEA_HepaRG_LPL: Life Technologies and Expression Analysis (LTEA) Assay for Lipoprotein lipase (LPL) using HepaRG (AID 2283515)
Procedure, shortened: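 Differentiated HepaRG cells, plated 48 h, then exposed 48 h in serum-free induction medium to 8 concentrations (top 100 uM, half-log steps) in 0.5% DMSO, duplicate. LPL mRNA measured by qRT-PCR, normalized to ACTB, GAPDH and POLR2A.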

[5] = read-out: MicroRNA 122 (MIR122), gene 406906; assay: LTEA_HepaRG_MIR122: Life Technologies and Expression Analysis (LTEA) Assay for MicroRNA 122 (MIR122) using HepaRG (AID 2283516); also: the transcript read is the microRNA miR-122
Procedure, shortened: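 Differentiated human HepaRG cells were exposed 48 h in serum-free induction medium to eight half-log concentrations (top 100 uM, 0.5% DMSO). Transcript level was measured by TaqMan qRT-PCR, normalized to ACTB, GAPDH and POLR2A, and fitted bidirectionally versus DMSO.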

[6] = read-out: matrix metalloproteinase-10 (MMP10), MMP10 (gene 4319); assay: LTEA_HepaRG_MMP10: Life Technologies and Expression Analysis (LTEA) Assay for matrix metalloproteinase-10 (MMP10) using HepaRG (AID 2283517)
Procedure, shortened: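 Differentiated HepaRG cells in serum-free induction medium exposed 48 h in duplicate to 8-point half-log series up to 100 uM in 0.5% DMSO. mRNA quantified by qRT-PCR, normalised to ACTB, GAPDH, POLR2A; bidirectional fit versus DMSO.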

MYC, MYC (gene 4609) = assay: LTEA_HepaRG_MYC: Life Technologies and Expression Analysis (LTEA) Assay for MYC using HepaRG (AID 2283518)
Procedure, shortened: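 HepaRG, ~100,000 cells/well, collagen I; 48 h plating; serum-free induction medium; 48 h dosing, duplicate, 100 uM top, half-log, 0.5% DMSO; total RNA → qRT-PCR MYC; gain/loss fit vs DMSO.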

[7] = read-out: matrix metalloproteinase-3 (MMP3), MMP3 (gene 4314); assay: LTEA_HepaRG_MMP3: Life Technologies and Expression Analysis (LTEA) Assay for matrix metalloproteinase-3 (MMP3) using HepaRG (AID 2283519)
Procedure, shortened: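 HepaRG cells (~100,000/well) in serum-free induction medium were dosed in duplicate for 48 h with an 8-point half-log series from 100 uM, 0.5% DMSO. MMP3 mRNA was quantified by Fluidigm TaqMan qRT-PCR, normalized to three housekeeping genes.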

[8] = read-out: Paternally Expressed 10 (PEG10), PEG10 (gene 23089); assay: LTEA_HepaRG_PEG10: Life Technologies and Expression Analysis (LTEA) Assay for Paternally Expressed 10 (PEG10) using HepaRG (AID 2283520)
Procedure, shortened: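 Differentiated HepaRG cells, plated 48 h then switched to serum-free induction medium, were exposed in duplicate for 48 h to eight half-log concentrations topping at 100 uM in 0.5% DMSO. PEG10 mRNA was quantified by TaqMan qRT-PCR, normalised to ACTB, GAPDH and POLR2A.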

[9] = read-out: Nuclear factor NF-kappa-B p105 subunit (Homo sapiens) (UniProt P19838); assay: LTEA_HepaRG_NFKB1: Life Technologies and Expression Analysis (LTEA) Assay for Nuclear Factor Kappa B Subunit 1 (NFKB1) using HepaRG (AID 2283521);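 also: TaqMan qRT-PCR transcript normalised to ACTB GAPDH and POLR2A housekeeping genes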
Procedure, shortened: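 HepaRG, 48 h exposure; 8-pt half-log series from 100 uM in 0.5% DMSO; duplicates. Readout: NFKB1 mRNA by qRT-PCR (Fluidigm arrays), housekeeping-normalized. Gain/loss fit vs DMSO baseline.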

[10] = read-out: Protein phosphatase 2A (PPP2R4), PTPA (gene 5524); assay: LTEA_HepaRG_PPP2R4: Life Technologies and Expression Analysis (LTEA) Assay for Protein phosphatase 2A (PPP2R4) using HepaRG (AID 2283522)
Procedure, shortened: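 Differentiated HepaRG cells in serum-free induction medium were exposed in duplicate for 48 h to eight concentrations, top 100 uM with half-log dilutions, in 0.5% DMSO. PPP2R4 mRNA was quantified by TaqMan qRT-PCR, normalized to ACTB, GAPDH and POLR2A.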

[11] = read-out: Phosphatase and tensin (PTEN), PTEN (gene 5728); assay: LTEA_HepaRG_PTEN: Life Technologies and Expression Analysis (LTEA) Assay for Phosphatase and tensin (PTEN) using HepaRG (AID 2283523)
Procedure, shortened: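 HepaRG cells, 48 h after plating, exposed in duplicate for 48 h in serum-free induction medium to 8 half-log concentrations up to 100 uM (0.5% DMSO). PTEN mRNA by qRT-PCR, normalized to ACTB, GAPDH, POLR2A; bidirectional fit versus DMSO.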

[12] = read-out: solute carrier (SLC22A1), SLC22A1 (gene 6580); assay: LTEA_HepaRG_SLC22A1: Life Technologies and Expression Analysis (LTEA) Assay for solute carrier (SLC22A1) using HepaRG (AID 2283524)
Procedure, shortened: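 Differentiated human HepaRG cells in serum-free induction medium, exposed 48 h in duplicate to 8-point half-log series from 100 µM top in 0.5% DMSO. SLC22A1 mRNA by TaqMan qRT-PCR normalized to ACTB, GAPDH, POLR2A; bidirectional fit versus DMSO.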

[13] = read-out: Pyruvate Dehydrogenase Kinase 4 (PDK4), PDK4 (gene 5166); assay: LTEA_HepaRG_PDK4: Life Technologies and Expression Analysis (LTEA) Assay for Pyruvate Dehydrogenase Kinase 4 (PDK4) using HepaRG (AID 2283525)
Procedure, shortened: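 HepaRG cells plated 48 h, then switched to serum-free induction medium and exposed in duplicate for 48 h to 8 half-log concentrations from 100 uM in 0.5% DMSO. PDK4 mRNA measured by qRT-PCR, normalized to ACTB, GAPDH and POLR2A; bidirectional fit versus DMSO.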

[14] = read-out: NAD(P)H dehydrogenase [quinone] 1 (NQO1), NQO1 (gene 1728); assay: LTEA_HepaRG_NQO1: Life Technologies and Expression Analysis (LTEA) Assay for NAD(P)H dehydrogenase [quinone] 1 (NQO1) using HepaRG (AID 2283526)
Procedure, shortened: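 Differentiated HepaRG cells, plated 48 h and then switched to serum-free induction medium, were exposed in duplicate for 48 h to 8-point half-log concentrations up to 100 uM in 0.5% DMSO. mRNA measured by qRT-PCR, normalized to ACTB, GAPDH, POLR2A; bidirectional fit versus DMSO.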

[15] = read-out: Nuclear factor erythroid 2-related factor 2 (Homo sapiens) (UniProt Q16236); assay: LTEA_HepaRG_NFE2L2: Life Technologies and Expression Analysis (LTEA) Assay for Nuclear factor erythroid 2-related factor 2 (NFE2L2) Transcription Factor using HepaRG (AID 2283527);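 also: TaqMan qRT-PCR transcript level normalised to ACTB GAPDH and POLR2A housekeeping genes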
Procedure, shortened: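 Differentiated human HepaRG cells, serum-free induction medium, exposed 48 h in duplicate to eight half-log concentrations up to 100 uM in 0.5% DMSO. NFE2L2 mRNA by Fluidigm TaqMan qRT-PCR, normalised to ACTB, GAPDH, POLR2A; bidirectional change versus DMSO.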

[16] = read-out: succinate dehydrogenase complex iron sulfur subunit B (SDHB), SDHB (gene 6390); assay: LTEA_HepaRG_SDHB: Life Technologies and Expression Analysis (LTEA) Assay for succinate dehydrogenase complex iron sulfur subunit B (SDHB) using HepaRG (AID 2283528)
Procedure, shortened: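 Readout is SDHB transcript level by qRT-PCR, normalised to three housekeeping genes and fitted bidirectionally against 0.5% DMSO vehicle. Human HepaRG cells were treated for 48 h at up to 100 uM.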

[17] = read-out: solute carrier (SLCO1B1), SLCO1B1 (gene 10599); assay: LTEA_HepaRG_SLCO1B1: Life Technologies and Expression Analysis (LTEA) Assay for solute carrier (SLCO1B1) using HepaRG (AID 2283530)
Procedure, shortened: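 HepaRG, serum-free induction medium, 48 h dosing, 8-pt half-log from 100 uM, 0.5% DMSO vehicle, duplicates. Readout: SLCO1B1 mRNA, qRT-PCR, ACTB/GAPDH/POLR2A normalization; up or down fit vs DMSO.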

[18] = read-out: JUN Transcription Factor, JUN (gene 3725); assay: LTEA_HepaRG_JUN: Life Technologies and Expression Analysis (LTEA) Assay for JUN Transcription Factor using HepaRG (AID 2283513)
Procedure, shortened: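 Differentiated HepaRG cells were exposed to chemicals for 48 h in serum-free induction medium, 8 concentrations from 100 uM in half-log steps, 0.5% DMSO vehicle, in duplicate. JUN mRNA was quantified by TaqMan qRT-PCR, normalized to ACTB, GAPDH, POLR2A.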

[19] = read-out: Signal transducer and activator of transcription 3 (Homo sapiens) (UniProt P40763); assay: LTEA_HepaRG_STAT3: Life Technologies and Expression Analysis (LTEA) Assay for Signal transducer and activator of transcription (STAT3) using HepaRG (AID 2283529)
Procedure, shortened: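 Differentiated HepaRG cells, serum-free induction medium, dosed 48 h in duplicate, 8 half-log concentrations from 100 uM in 0.5% DMSO. STAT3 mRNA by qRT-PCR, normalised to ACTB, GAPDH, POLR2A; bidirectional fit versus DMSO.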

Measured: outcome

Chain of Nuclear factor NF-kappa-B p105 subunit (Homo sapiens) (P19838 whole entry, looked up): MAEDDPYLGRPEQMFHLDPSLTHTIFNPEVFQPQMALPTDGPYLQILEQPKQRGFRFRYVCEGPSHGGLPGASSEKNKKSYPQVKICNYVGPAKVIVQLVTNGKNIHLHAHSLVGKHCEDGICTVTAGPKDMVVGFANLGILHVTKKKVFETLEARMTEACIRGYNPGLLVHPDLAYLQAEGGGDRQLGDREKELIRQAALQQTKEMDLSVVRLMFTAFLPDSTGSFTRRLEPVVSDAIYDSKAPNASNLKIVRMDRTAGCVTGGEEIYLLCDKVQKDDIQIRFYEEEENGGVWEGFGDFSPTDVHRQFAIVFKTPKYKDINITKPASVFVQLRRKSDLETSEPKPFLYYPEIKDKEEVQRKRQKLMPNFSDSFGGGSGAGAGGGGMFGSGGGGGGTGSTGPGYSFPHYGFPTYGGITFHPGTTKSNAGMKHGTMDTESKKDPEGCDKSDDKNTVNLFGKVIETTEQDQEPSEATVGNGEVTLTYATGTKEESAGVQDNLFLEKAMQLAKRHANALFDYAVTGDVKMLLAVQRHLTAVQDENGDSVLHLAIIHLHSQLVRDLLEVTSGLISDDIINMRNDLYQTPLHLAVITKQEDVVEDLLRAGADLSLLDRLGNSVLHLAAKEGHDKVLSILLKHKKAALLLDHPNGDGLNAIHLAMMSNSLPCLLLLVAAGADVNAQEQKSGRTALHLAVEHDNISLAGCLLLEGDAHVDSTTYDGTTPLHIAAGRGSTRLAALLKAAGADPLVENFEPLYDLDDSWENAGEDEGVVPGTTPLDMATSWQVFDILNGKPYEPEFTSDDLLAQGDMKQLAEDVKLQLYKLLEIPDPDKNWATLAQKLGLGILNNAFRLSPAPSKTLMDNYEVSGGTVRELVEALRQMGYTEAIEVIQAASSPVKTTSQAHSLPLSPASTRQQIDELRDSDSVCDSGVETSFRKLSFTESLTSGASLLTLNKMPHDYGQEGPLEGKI
Chain of Nuclear factor erythroid 2-related factor 2 (Homo sapiens) (Q16236 whole entry, looked up): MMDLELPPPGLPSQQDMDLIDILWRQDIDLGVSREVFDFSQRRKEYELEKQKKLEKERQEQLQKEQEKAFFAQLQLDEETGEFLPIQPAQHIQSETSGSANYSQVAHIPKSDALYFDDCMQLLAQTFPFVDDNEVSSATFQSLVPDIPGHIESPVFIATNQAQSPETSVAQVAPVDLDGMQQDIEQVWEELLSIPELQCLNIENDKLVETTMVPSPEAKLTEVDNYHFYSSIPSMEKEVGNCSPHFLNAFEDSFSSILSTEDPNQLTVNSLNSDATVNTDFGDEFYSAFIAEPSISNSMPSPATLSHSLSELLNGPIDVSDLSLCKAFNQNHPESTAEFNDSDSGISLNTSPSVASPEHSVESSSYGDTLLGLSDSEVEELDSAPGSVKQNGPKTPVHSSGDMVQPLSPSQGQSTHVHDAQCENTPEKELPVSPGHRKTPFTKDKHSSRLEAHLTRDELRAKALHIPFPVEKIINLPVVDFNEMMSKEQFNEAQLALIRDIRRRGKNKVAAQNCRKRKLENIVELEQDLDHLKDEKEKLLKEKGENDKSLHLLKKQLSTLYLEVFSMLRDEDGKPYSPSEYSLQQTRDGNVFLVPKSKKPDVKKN
Chain of Signal transducer and activator of transcription 3 (Homo sapiens) (P40763 whole entry, looked up): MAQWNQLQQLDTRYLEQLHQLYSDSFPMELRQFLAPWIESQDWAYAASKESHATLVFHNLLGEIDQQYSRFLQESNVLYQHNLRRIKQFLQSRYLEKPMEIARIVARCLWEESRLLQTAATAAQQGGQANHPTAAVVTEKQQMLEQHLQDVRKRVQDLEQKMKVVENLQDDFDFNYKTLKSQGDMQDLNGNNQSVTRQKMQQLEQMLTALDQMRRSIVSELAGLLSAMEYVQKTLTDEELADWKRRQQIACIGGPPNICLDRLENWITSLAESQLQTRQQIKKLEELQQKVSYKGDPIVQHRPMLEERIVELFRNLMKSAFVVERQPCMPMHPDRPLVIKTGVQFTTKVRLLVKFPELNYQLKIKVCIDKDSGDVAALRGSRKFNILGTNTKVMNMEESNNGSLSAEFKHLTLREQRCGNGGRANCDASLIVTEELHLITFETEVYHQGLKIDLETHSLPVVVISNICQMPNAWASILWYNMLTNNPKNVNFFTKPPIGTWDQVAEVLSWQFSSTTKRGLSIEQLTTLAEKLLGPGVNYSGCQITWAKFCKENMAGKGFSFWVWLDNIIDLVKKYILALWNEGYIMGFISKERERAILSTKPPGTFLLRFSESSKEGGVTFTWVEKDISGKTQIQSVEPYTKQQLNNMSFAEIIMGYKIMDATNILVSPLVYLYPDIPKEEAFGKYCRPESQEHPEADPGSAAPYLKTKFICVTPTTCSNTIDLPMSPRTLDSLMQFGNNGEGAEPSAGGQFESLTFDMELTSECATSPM

CC(C)(C)OOC(C)(C)C
not listed: [18] | [19]
inactive: all other assays above

CCOP(=S)(OCC)SCSCC
not listed: [18] | [19]
inactive: all other assays above

Cc1cccc(N)c1
not listed: [18] | [19]
inactive: all other assays above

O=C(O)C1C(C(=O)O)C2(Cl)C(Cl)=C(Cl)C1(Cl)C2(Cl)Cl (centres undefined)
not listed: [18] | [19]
inactive: all other assays above

CCOC(=O)c1ccccc1C(=O)OCC
not listed: [18] | [19]
inactive: all other assays above

CCC(C)(C)c1ccc(O)cc1
not listed: [18] | [19]
inactive: all other assays above

CCCCN(CCCC)N=O
not listed: [18] | [19]
inactive: all other assays above

CCC1(c2ccccc2)C(=O)N=C(O)NC1=O (centres undefined)
not listed: [19]
inactive: all other assays above

CCCCN(CCCC)SN(C)C(=O)Oc1cccc2c1OC(C)(C)C2
not listed: [18]
inactive: all other assays above

O=[N+]([O-])c1ccc(Cl)c(Cl)c1
inactive: all assays above
